Measurements taken from the supplement of paper PMC6897291.

How the values were obtained:
[1] = test system: U-2932; experiment: growth inhibition by drug alone (1 - RLU/untreated control) (fraction); higher = stronger inhibition; settings: 177Lu-lilotomab satetraxetan 0 ug/ml
Method in brief: (§1)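 RIVA or U-2932 cells were left untreated or pretreated for 18 h with a radiolabelled anti-CD37 antibody conjugate (~600 MBq/mg) at 0.5 µg/ml for RIVA or 1 µg/ml for U-2932. The cells were then washed and seeded at 3,000 cells/well on plates pre-printed with the Selleck Cambridge Cancer Compound library, dosed at 10/100 nM for RIVA and 10/1,000 nM for U-2932. From day 3, RealTime-Glo luminescence was read daily after 1 h at 37°C. Growth inhibition was taken as one minus RLU over the mean of the untreated no-drug wells, of which there were 48 per plate.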

[2] = test system: RIVA; experiment: as above; settings: 177Lu-lilotomab satetraxetan 0 ug/ml
Method in brief: as §1

[3] = test system: U-2932; experiment: growth inhibition by drug plus 177Lu-lilotomab satetraxetan (1 - RLU/untreated control) (fraction); higher = stronger inhibition; settings: 177Lu-lilotomab satetraxetan 1 ug/ml
Method in brief: as §1

[4] = test system: RIVA; experiment: as above; settings: 177Lu-lilotomab satetraxetan 0.5 ug/ml
Method in brief: as §1

Structure (SMILES)	growth inhibition by drug alone ([1]; 10 nM, time (day): 3)	growth inhibition by drug alone ([1]; 10 nM, time (day): 4)	growth inhibition by drug alone ([1]; 10 nM, time (day): 5)	growth inhibition by drug alone ([1]; 10 nM, time (day): 6)	growth inhibition by drug alone ([1]; 1000 nM, time (day): 3)	growth inhibition by drug alone ([1]; 1000 nM, time (day): 4)	growth inhibition by drug alone ([1]; 1000 nM, time (day): 5)	growth inhibition by drug alone ([1]; 1000 nM, time (day): 6)	growth inhibition by drug alone ([2]; 10 nM, time (day): 3)	growth inhibition by drug alone ([2]; 10 nM, time (day): 4)	growth inhibition by drug alone ([2]; 10 nM, time (day): 5)	growth inhibition by drug alone ([2]; 10 nM, time (day): 6)	growth inhibition by drug alone ([2]; 100 nM, time (day): 3)	growth inhibition by drug alone ([2]; 100 nM, time (day): 4)	growth inhibition by drug alone ([2]; 100 nM, time (day): 5)	growth inhibition by drug alone ([2]; 100 nM, time (day): 6)	growth inhibition by drug plus 177Lu-lilotomab satetraxetan ([3]; 10 nM, time (day): 3)	growth inhibition by drug plus 177Lu-lilotomab satetraxetan ([3]; 10 nM, time (day): 4)	growth inhibition by drug plus 177Lu-lilotomab satetraxetan ([3]; 10 nM, time (day): 5)	growth inhibition by drug plus 177Lu-lilotomab satetraxetan ([3]; 10 nM, time (day): 6)	growth inhibition by drug plus 177Lu-lilotomab satetraxetan ([3]; 1000 nM, time (day): 3)	growth inhibition by drug plus 177Lu-lilotomab satetraxetan ([3]; 1000 nM, time (day): 4)	growth inhibition by drug plus 177Lu-lilotomab satetraxetan ([3]; 1000 nM, time (day): 5)	growth inhibition by drug plus 177Lu-lilotomab satetraxetan ([3]; 1000 nM, time (day): 6)	growth inhibition by drug plus 177Lu-lilotomab satetraxetan ([4]; 10 nM, time (day): 3)	growth inhibition by drug plus 177Lu-lilotomab satetraxetan ([4]; 10 nM, time (day): 4)	growth inhibition by drug plus 177Lu-lilotomab satetraxetan ([4]; 10 nM, time (day): 5)	growth inhibition by drug plus 177Lu-lilotomab satetraxetan ([4]; 10 nM, time (day): 6)	growth inhibition by drug plus 177Lu-lilotomab satetraxetan ([4]; 100 nM, time (day): 3)	growth inhibition by drug plus 177Lu-lilotomab satetraxetan ([4]; 100 nM, time (day): 4)	growth inhibition by drug plus 177Lu-lilotomab satetraxetan ([4]; 100 nM, time (day): 5)	growth inhibition by drug plus 177Lu-lilotomab satetraxetan ([4]; 100 nM, time (day): 6)
CNCc1ccc(-c2[nH]c3cc(F)cc4c3c2CCNC4=O)cc1	0.062	0.0535	0.0443	0.155	0.0442	0.0462	0.0516	0.0343	-0.0585	-0.0309	-0.0988	-0.165	-0.0509	-0.0204	-0.0791	-0.0893	0.05	0.0426	0.0882	0.222	0.0393	0.0885	0.124	0.238	0.384	0.514	0.55	0.578	0.507	0.54	0.574	0.57
CC1(COc2ccc3c(c2)ncn3-c2ccc3cccc(N4CCC(N)CC4)c3n2)COC1	0.0766	0.0633	0.00938	-0.0623	0.0371	0.0705	-0.00181	0.0785	0.0318	-0.0103	-0.0736	-0.123	-0.25	-0.202	-0.209	-0.254	0.0763	0.118	0.168	0.194	0.257	0.342	0.386	0.516	0.618	0.628	0.633	0.631	0.449	0.485	0.466	0.463
CNC(=O)c1cc(COc2nnc(Nc3ccc(Cl)cc3)c3ccoc23)ccn1 [Telatinib (BAY 57-9352)]	-0.0124	0.00544	-0.0774	-0.272	-0.0825	-0.0325	-0.0739	-0.229	-0.0398	-0.0876	-0.128	-0.281	-0.214	-0.207	-0.212	-0.315	-0.0402	-0.000867	0.00308	0.0503	-0.145	-0.0474	-0.0515	0.00564	0.351	0.487	0.503	0.502	0.316	0.416	0.413	0.391
CC(=O)Nc1cccc(-n2c(=O)n(C3CC3)c(=O)c3c(Nc4ccc(I)cc4F)n(C)c(=O)c(C)c32)c1	0.103	0.0992	0.0497	0.109	0.311	0.328	0.215	0.243	0.0319	0.00936	-0.0739	-0.235	0.213	0.171	0.0872	-0.0469	0.124	0.133	0.11	0.234	0.319	0.326	0.258	0.328	0.463	0.488	0.477	0.465	0.507	0.487	0.455	0.407
Cc1[nH]c(/C=C2\C(=O)Nc3ccc(S(=O)(=O)Cc4c(Cl)cccc4Cl)cc32)c(C)c1C(=O)N1CCC[C@@H]1CN1CCCC1	-0.0448	-0.0348	-0.136	-0.363	-0.15	-0.0937	-0.118	-0.0292	-0.0942	-0.161	-0.228	-0.375	-0.272	-0.354	-0.323	-0.456	-0.098	-0.0543	-0.04	0.0103	-0.291	-0.156	-0.125	-0.00631	0.279	0.438	0.464	0.487	0.246	0.384	0.381	0.376
COc1cc(C(=O)NC(=S)Nc2cccc(NC(=O)c3ccccc3)c2)cc(OC)c1OC	0.147	0.139	0.0192	-0.0981	0.0988	0.139	0.108	0.0418	0.0482	0.0356	0.0061	-0.153	0.0949	0.0458	0.00408	-0.0801	0.0383	0.0678	0.111	0.148	-0.0454	0.0986	0.0849	0.125	0.491	0.568	0.58	0.595	0.562	0.589	0.588	0.568
Nc1nc(Nc2ccc(S(N)(=O)=O)cc2)nn1C(=O)c1c(F)cccc1F	0.0686	0.0712	0.0243	-0.028	0.297	0.39	0.398	0.477	0.09	-0.0123	-0.071	-0.232	-0.0601	-0.0559	-0.0832	-0.218	0.0456	0.07	0.0808	0.137	0.452	0.614	0.661	0.719	0.373	0.516	0.536	0.556	0.486	0.6	0.611	0.599
